# Laboratory results published in the supplement of paper PMC8773631.
# Where a name gives a salt, the structure may show the parent alone. ± gives the uncertainty stated by the source.
# System: NCC-MFS5-C1
# Experiment: cell viability relative to DMSO control; higher = less growth inhibition
# Settings: 10 µM; treatment time: 3 days
# Method: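 NCC-MFS5-C1 myxofibrosarcoma cells (1x10^4 per well, 384-well) were treated on day 2 with 10 µM of each drug. On day 5, viability was read by CCK-8 absorbance at 450 nm and normalised to the DMSO control (%), n = 2.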
row,SMILES,cell viability
1,COc1nc(N)nc2c1ncn2[C@@H]1O[C@H](CO)[C@@H](O)[C@@H]1O [Nelarabine],102 ± 3.3%
2,CC1(COc2ccc3c(c2)ncn3-c2ccc3cccc(N4CCC(N)CC4)c3n2)COC1,26.1 ± 3.3%
3,CCN1CCN(Cc2ccc(Nc3ncc(F)c(-c4cc(F)c5nc(C)n(C(C)C)c5c4)n3)nc2)CC1 [Abemaciclib],76.5 ± 6.7%
4,CN(Cc1cnc2nc(N)nc(N)c2n1)c1ccc(C(=O)N[C@@H](CCC(=O)O)C(=O)O)cc1 [Methotrexate],80.2 ± 3.6%
5,CC(C)C[C@H](NC(=O)[C@H](Cc1ccccc1)NC(=O)c1cnccn1)B(O)O [Bortezomib (PS-341)],4.89 ± 1.4%
6,CO[C@H](C(=O)[C@@H](O)[C@@H](C)O)[C@@H]1Cc2cc3cc(O[C@H]4C[C@@H](O[C@H]5C[C@@H](O)[C@H](O)[C@@H](C)O5)[C@H](O)[C@@H](C)O4)c(C)c(O)c3c(O)c2C(=O)[C@H]1O[C@H]1C[C@@H](O[C@H]2C[C@@H](O[C@H]3C[C@](C)(O)[C@H](O)[C@@H](C)O3)[C@H](O)[C@@H](C)O2)[C@H](O)[C@@H](C)O1 [Mithramycin A],97.4 ± 4%
7,CS(=O)(=O)CCNCc1ccc(-c2ccc3ncnc(Nc4ccc(OCc5cccc(F)c5)c(Cl)c4)c3c2)o1 [Lapatinib],58.6 ± 2.2%
8,CC1=C(CC(=O)O)c2cc(F)ccc2/C1=C\c1ccc([S+](C)[O-])cc1 (stereo not given) [Sulindac],103.76 ± 0.032%
9,COc1cc2nccc(Oc3ccc(NC(=O)Nc4cc(C)on4)c(Cl)c3)c2cc1OC [Tivozanib (AV-951)],59.7 ± 2.6%
10,CCCCCCNC(=O)n1cc(F)c(=O)[nH]c1=O [Carmofur],81.5 ± 1.1%
11,"CCCS(=O)(=O)Nc1ccc(F)c(C(=O)c2c[nH]c3ncc(-c4ccc(Cl)cc4)cc23)c1F [Vemurafenib (PLX4032, RG7204)]",76 ± 3.5%
12,CC[C@H]1OC(=O)[C@H](C)[C@@H](O[C@H]2C[C@@](C)(OC)[C@@H](O)[C@H](C)O2)[C@H](C)[C@@H](O[C@@H]2O[C@H](C)C[C@H](N(C)C)[C@H]2O)[C@](C)(O)C[C@@H](C)CN(C)[C@H](C)[C@@H](O)[C@]1(C)O [Azithromycin],69.4 ± 0.75%
13,CN(C)c1nc(N(C)C)nc(N(C)C)n1 [Altretamine],103 ± 3.1%
14,Nc1nnc(-c2cccc(Cl)c2Cl)c(N)n1 [Lamotrigine],90 ± 4.7%
15,CCN(CC)CCOc1ccc(C(=C(Cl)c2ccccc2)c2ccccc2)cc1 [Clomifene citrate],85.1 ± 8.8%
16,"O=C(CCCCCCC(=O)Nc1ccccc1)NO [Vorinostat (SAHA, MK0683)]",34.5 ± 7.2%
17,C[C@H](NC(=O)Cc1cc(F)cc(F)c1)C(=O)N[C@H](C(=O)OC(C)(C)C)c1ccccc1,108 ± 11%
18,COc1cc2ncnc(Nc3ccc(F)c(Cl)c3)c2cc1OCCCN1CCOCC1 [Gefitinib(ZD1839)],95.1 ± 3.7%

row,SMILES,cell viability
1,Nc1[nH]cnc2ncnc1-2 [Adenine HCl],98.1 ± 6.5%
2,COc1cc(Nc2ncc(F)c(Nc3ccc4c(n3)N(COP(=O)(O)O)C(=O)C(C)(C)O4)n2)cc(OC)c1OC [Fostamatinib (R788)],29.5 ± 0.8%
3,Clc1ccc(C(c2ccccc2Cl)C(Cl)Cl)cc1 (stereo not given) [Mitotane],76.1 ± 3.1%
4,O=c1[nH]c(=O)n(C2CCCO2)cc1F (stereo not given),88.2 ± 5.4%
5,CN1CCN(CCOc2cc(OC3CCOCC3)c3c(Nc4c(Cl)ccc5c4OCO5)ncnc3c2)CC1 [Saracatinib (AZD0530)],62.8 ± 3.8%
6,CCC(C)n1ncn(-c2ccc(N3CCN(c4ccc(OCC5COC(Cn6cncn6)(c6ccc(Cl)cc6Cl)O5)cc4)CC3)cc2)c1=O (stereo not given) [Itraconazole],77.7 ± 15%
7,O=C(O)C(=O)O.[NH-][C@@H]1CCCC[C@H]1[NH-].[Pt+2] [Oxaliplatin],72.7 ± 2.5%
8,O=C(/C=C/c1cccc(S(=O)(=O)Nc2ccccc2)c1)NO [Belinostat (PXD101)],26.9 ± 0.53%
9,Nc1nc2[nH]cc(CCc3ccc(C(=O)N[C@@H](CCC(=O)O)C(=O)O)cc3)c2c(=O)[nH]1 [Pemetrexed Disodium Hydrate],80.7 ± 2.4%
10,CC[C@]1(O)C[C@@H]2CN(CCc3c([nH]c4ccccc34)[C@@](C(=O)OC)(c3cc4c(cc3OC)N(C)[C@H]3[C@@](O)(C(=O)OC)[C@H](OC(C)=O)[C@]5(CC)C=CCN6CC[C@]43[C@@H]65)C2)C1 [Vinblastine sulfate],35.1 ± 2.5%
11,C=CC(=O)Nc1cc(Nc2nccc(-c3cn(C)c4ccccc34)n2)c(OC)cc1N(C)CCN(C)C [Osimertinib (AZD9291)],2.66 ± 0.22%
12,CO[C@H]1C[C@@H]2CC[C@@H](C)[C@@](O)(O2)C(=O)C(=O)N2CCCC[C@H]2C(=O)O[C@H]([C@H](C)C[C@@H]2CC[C@@H](OCCO)[C@H](OC)C2)CC(=O)[C@H](C)/C=C(\C)[C@@H](O)[C@@H](OC)C(=O)[C@H](C)C[C@H](C)/C=C/C=C/C=C/1C [Everolimus (RAD001)],64.9 ± 4.7%
13,CCc1c2c(nc3ccc(OC(=O)N4CCC(N5CCCCC5)CC4)cc13)-c1cc3c(c(=O)n1C2)COC(=O)[C@]3(O)CC [Irinotecan HCl Trihydrate],64.1 ± 2.3%
14,CO[C@H]1O[C@@H]2O[C@@]3(C)CC[C@H]4[C@H](C)CC[C@@H]([C@H]1C)[C@@]24OO3 [Artemether],91.2 ± 4.8%
15,C[C@]12CC[C@@H]3c4ccc(O)cc4C[C@@H](CCCCCCCCC[S+]([O-])CCCC(F)(F)C(F)(F)F)[C@H]3[C@@H]1CC[C@@H]2O (stereo not given in full) [Fulvestrant],74.38 ± 0.27%
16,CCCCCOC(=O)Nc1nc(=O)n([C@@H]2O[C@H](C)[C@@H](O)[C@H]2O)cc1F [Capecitabine],72.9 ± 5.9%
17,Nc1nc(F)nc2c1ncn2[C@@H]1O[C@H](COP(=O)(O)O)[C@@H](O)[C@@H]1O [Fludarabine Phosphate],104 ± 3.5%
